Source: PubChem BioAssay AID977607 (Broad Institute, 2014)
Hit rate of the full screen: of about 1,500 compounds, about 460 (31%) were called active. Not shown: some 1% with an inconclusive outcome.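 Rule for the calls: active = curve reaches 40% activation over neutral controls at an AC40 no higher than the top valid tested concentration; inconclusive = no clear call, values can overlap the other calls; inactive = signal moving opposite to the expected increase, and the rest.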 A selection follows. Measured potencies and affinities stand elsewhere.

Assay: GLuc-reported insulin release enhancers, glucose-stimulated beta cells – cell-based, INS-1E, Gaussia luciferase, luminescence, cherry-pick, set 2, dose response (AID 977607);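 note: 0% = median of the plate neutral control wells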
Conditions: INS-1E GLuc insulin secretion reporter, 2-3 h, active compounds read high; at 35 µM, 100% = signal doubled over neutral wells unless noted

Max activation, inactive:
O=C(NC1CCCC1)C(C1CC1)n1c(-c2ccccn2)nc2ccccc21 (stereo not given) -23.1% [at 0.135 µM, 100% = signal doubled over neutral wells]
CC(C)C(C(=O)NCc1ccco1)N(CC1CCCO1)C(=O)CNS(=O)(=O)c1ccc(F)cc1 (stereo not given) -14.9% [at 11 µM, 100% = signal doubled over neutral wells]
CCSc1ncnc2sc3c(c12)CCC3 31.4%
COc1ccccc1-c1cnc2c(Nc3cccc(OC(F)(F)C(F)F)c3)nccn12 -17.8% [at 11 µM, 100% = signal doubled over neutral wells]
Cc1cccc(CN2C(=O)CSc3ccc(C(=O)NC4CC4)cc32)c1 41% [at 0.135 µM, 100% = signal doubled over neutral wells]
Cc1cc(NCc2ccccn2)nc2ccccc12 -14.9% [at 0.005 µM, 100% = signal doubled over neutral wells]
CCOc1ccc(CCNC(=O)c2cc(C)on2)cc1OCC -13.4% [at 0.135 µM, 100% = signal doubled over neutral wells]
O=C(CN1C(=O)NC(Cc2c[nH]c3ccccc23)C1=O)NCCc1ccccc1 (stereo not given) 21% [at 11 µM, 100% = signal doubled over neutral wells]
COc1ccc(CCn2nnc(-c3ccc(NC(C)=O)c(Cl)c3)n2)cc1 -24.6% [at 11 µM, 100% = signal doubled over neutral wells]
COc1ccc2nc(CCN(C)C(=O)C3CCC(=O)N(Cc4cccc(F)c4)C3)[nH]c2c1 (stereo not given) -20.4%
COc1ccc(C2CC(=O)C(c3ccc(C)cc3)=CN2Cc2ccccc2)cc1 (stereo not given) -26.2%
COc1cccc(-c2ccc3c(c2)N(Cc2cccc(F)c2)C(=O)C(C)S3)c1 (stereo not given) -26.7% [at 11 µM, 100% = signal doubled over neutral wells]
O=c1c2sccc2n(Cc2cccc(F)c2)c(=O)n1-c1ccc(F)cc1 -14.5% [at 0.005 µM, 100% = signal doubled over neutral wells]
CN(C(=O)c1ccc(C#N)cc1)c1nnc(-c2cnccn2)s1 -16.1% [at 0.42 µM, 100% = signal doubled over neutral wells]
Cc1cc(C)n(CC(=O)n2c3ccccc3c3ccccc32)n1 20.6%
CN[C@H]1C[C@@H](c2ccccc2)N(C(C)=O)C[C@H]1CO -14% [at 0.135 µM, 100% = signal doubled over neutral wells]
COC(=O)c1ccc(C)c(-n2c(=O)n(Cc3ccccc3)c(=O)c3[nH]cnc32)c1 -20.8% [at 0.005 µM, 100% = signal doubled over neutral wells]
CC1CN(Cc2ccccc2)C(=S)NC1=O (stereo not given) -25.1% [at 3.8 µM, 100% = signal doubled over neutral wells]
Cc1c(C=O)c2ccccn2c1C(=O)c1ccc(F)cc1 -14.1% [at 0.0016 µM, 100% = signal doubled over neutral wells]
Cc1ccc(C(=O)c2sc3nc4c(cc3c2N)CCC4)cc1 -20.2% [at 3.8 µM, 100% = signal doubled over neutral wells]
O=C(N/N=C/c1ccncc1)c1cc(-c2ccc(Br)s2)[nH]n1 46.1%
Fc1cccc(-c2nnn3c2nc(Cl)c2ccccc23)c1 -32% [at 11 µM, 100% = signal doubled over neutral wells]
CCc1cc2c(COC(=O)c3cccc(NS(C)(=O)=O)c3)cc(=O)oc2cc1O -16.1%
O=C1CCc2cc(S(=O)(=O)N3CCN(c4ccc(F)cc4)CC3)cc3c2N1CC3 -14.5% [at 0.0016 µM, 100% = signal doubled over neutral wells]
CC(C)(C(=O)N1CCC1(C)C(=O)NS(=O)(=O)c1cccc(Cl)c1)c1ccccc1 (stereo not given) -17.3% [at 0.135 µM, 100% = signal doubled over neutral wells]
CCOc1ccccc1CNS(=O)(=O)c1cnc[nH]1 -8.34% [at 0.005 µM, 100% = signal doubled over neutral wells]
CN1CCN(CC(O)COC(c2ccc(Cl)cc2)c2ccc(Cl)cc2)CC1 (stereo not given) -16.1% [at 11 µM, 100% = signal doubled over neutral wells]
COc1ccccc1CSc1nc2c(c(=O)n(C)c(=O)n2C)n1C -16.4%
CC(=O)C(C)n1c(CN(C)Cc2ccccc2)nc2c1c(=O)n(C)c(=O)n2C (stereo not given) 13.8% [at 11 µM, 100% = signal doubled over neutral wells]
CCOC(=O)c1nn(-c2ccccc2)c2nc(Nc3ccccc3)cc(=O)n12 -18.7% [at 0.0016 µM, 100% = signal doubled over neutral wells]
O=S(=O)(c1ccc(=S)[nH]c1)N1CCCCCC1 19.7%
Cc1ccc(C(=O)c2sc(Nc3ccccc3)c(C#N)c2N)cc1 -18.3% [at 0.005 µM, 100% = signal doubled over neutral wells]
Cc1ccc(C)c(OCC(=O)Nc2cc(NC(=O)COc3cc(C)ccc3C)cc(C(=O)O)c2)c1 -27.7%
Cc1ccc(C)c(OCC(=O)NCC(C)(C)N2CCOCC2)c1 -15.8% [at 0.015 µM, 100% = signal doubled over neutral wells]
CC(C)Cn1c(Cc2ccccc2)n[nH]c1=S -12.9% [at 3.8 µM, 100% = signal doubled over neutral wells]
